Results taken from PubChem BioAssay.
Activity calls are given as the source filed them.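 The calls were made as follows, unless noted: active = fluorescence slope after compound addition differing from the mean of all screened samples at 99.7% confidence, in either direction; inactive = the rest.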

Assays:
[1] = inhibitors of TNFa-induced NFkB p65 translocation, primary screen, imaging, HUVEC, MLSMR starter and 10KST1 sets (AID 438;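 active = inhibition above 20% together with a positive visual image hit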;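 also: compound added about 3h40 before a 20 min TNFalpha stimulation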;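 as to inhibition: signal is the nuclear over cytoplasmic p65 intensity ratio per well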); settings: HUVEC TNFa-induced p65 nuclear translocation; cell count: measured here: nuclei count (cytotoxicity indicator), at 2.08 µM; inhibition: at 2 µM, stronger effect = higher value, 0% TNFa-plus-vehicle, 100% no-TNFa wells
[2] = reduction of polyQ htt aggregates in cells – imaging, exon1htt(103Q)mCFP cells, high-content imaging, primary screen (AID 483;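 active = visual image review flags a hit and inhibition of aggregation exceeds 20%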;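 also: compound exposure lasted 3 days before fixation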;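 as to nuclei count: percent of the per-plate median nuclei count of sample wells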); settings: exon1htt(103Q)mCFP cell line, aggregate imaging, at 2 µM; inhibition of aggregation: stronger effect = higher value; nuclei count: measured here: cell count, toxicity
[3] = endothelial E-selectin expression blockers – imaging, HUVEC, immunofluorescence, MLSMR starter and 10KST1 sets, primary screen (AID 487;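 active = visually confirmed hit in the image check and inhibition above 20%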;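 as to inhibition: signal is fraction of cell area covered by stained E-selectin grains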;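 as to nuclei count: 100% = median nuclei count of all wells on the same plate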); settings: HUVEC TNFalpha-induced E-selectin immunofluorescence imaging, at 2 µM; inhibition: stronger effect = higher value; nuclei count: measured here: cell number, toxicity
[4] = molecular target: Voltage-gated potassium channel subunit beta-2 (Rattus norvegicus) (UniProt P62483); experiment: inhibitors of rat Kvbeta2 reductase activity – biochemical, NADPH fluorescence, primary screen (AID 622;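 active = fluorescence slope higher than the sample average by over 3 SD, cut at about -0.22 in these data, passing the limit was not always enough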;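 also: slope of raw intensity against log time taken from 70 to 1610 s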); settings: recombinant KvBeta, 4-cyanobenzaldehyde reduction, at 10 µM, stronger effect = higher value
Sequence of Voltage-gated potassium channel subunit beta-2 (Rattus norvegicus) (P62483 whole entry, looked up): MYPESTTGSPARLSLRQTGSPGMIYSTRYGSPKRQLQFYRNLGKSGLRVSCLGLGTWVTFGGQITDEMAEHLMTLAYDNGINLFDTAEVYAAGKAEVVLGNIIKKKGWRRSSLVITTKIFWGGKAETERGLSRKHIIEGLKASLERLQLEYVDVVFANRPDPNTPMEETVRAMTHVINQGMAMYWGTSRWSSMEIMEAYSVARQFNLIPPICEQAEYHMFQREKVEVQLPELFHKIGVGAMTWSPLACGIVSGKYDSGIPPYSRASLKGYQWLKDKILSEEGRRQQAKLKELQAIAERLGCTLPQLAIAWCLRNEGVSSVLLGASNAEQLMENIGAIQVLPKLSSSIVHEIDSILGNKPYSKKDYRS

[5] = molecular target: Voltage-gated potassium channel subunit beta-2 (Rattus norvegicus) (UniProt P62483); experiment: enhancers of rat Kvbeta2 NADPH turnover – biochemical, NADPH fluorescence, primary screen (AID 623;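 active = NADPH fluorescence slope more negative than the mean of all samples by about 3 SD, 99.7% confidence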;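 also: fluorescence intensity change per second fitted from 20 to 320 s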); settings: Recombinant KvBeta, NADPH fluorescence decrease slope, 10 min; at 10 µM; stronger effect = lower value
[6] = molecular target: Alpha-2C adrenergic receptor (Homo sapiens) (UniProt P18825); experiment: compounds altering alpha2C-coupled GIRK flux – cell-based, HEK293 alpha2C/GIRK1/2, thallium flux, primary screen (AID 624); settings: thallium flux BTC fluorescence, at 10 µM, actives lie on both sides;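 also: slope of fluorescence ratio to pre-addition baseline per second over 15 to 24 s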
Sequence of Alpha-2C adrenergic receptor (Homo sapiens) (P18825 whole entry, looked up): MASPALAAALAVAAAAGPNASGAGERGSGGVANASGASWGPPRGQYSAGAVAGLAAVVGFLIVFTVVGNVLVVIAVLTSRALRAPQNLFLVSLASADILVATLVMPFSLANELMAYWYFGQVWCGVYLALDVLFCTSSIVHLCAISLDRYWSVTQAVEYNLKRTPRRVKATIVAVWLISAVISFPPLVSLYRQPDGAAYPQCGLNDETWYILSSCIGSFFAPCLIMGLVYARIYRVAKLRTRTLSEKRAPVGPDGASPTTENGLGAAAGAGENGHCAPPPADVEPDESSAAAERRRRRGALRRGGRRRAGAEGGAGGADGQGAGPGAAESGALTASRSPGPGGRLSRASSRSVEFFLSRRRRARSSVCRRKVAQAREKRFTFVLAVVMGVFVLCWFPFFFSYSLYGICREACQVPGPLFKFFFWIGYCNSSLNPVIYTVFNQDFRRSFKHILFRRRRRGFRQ

[7] = blockers of RIG-like receptor reporter activation – cell-based, Sendai virus stimulus, luciferase, 10K MLSCN set, TLR/RLR signaling modifier project, primary screen (AID 602276;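 active = inhibition at or above 50% at 10 µM; inactive = inhibition below 50%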;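 also: firefly luciferase from ISG56 promoter only with Renilla not read in this screen; 0% = Sendai virus plus DMSO and 100% = medium plus DMSO without virus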); settings: HEK293 RL24 IRF3 luciferase reporter, at 10 µM, stronger effect = higher value
[8] = TLR3 IRF3 reporter activation blockers – cell-based, poly I:C stimulus, luciferase, 10K MLSCN set, primary screen (AID 602277;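 active = inhibition of the reporter signal at or above 50%; inactive = inhibition below 50%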); settings: HEK293-TLR3 RL24 IRF3 luciferase reporter, at 10 µM, stronger effect = higher value

SMILES	cell count [1]	inhibition [1]	inhibition of aggregation [2]	nuclei count [2] [%]	inhibition [3]	nuclei count [3] [%]	fluorescence slope [4]	NADPH fluorescence slope [5]	slope [6]	inhibition [7]	inhibition [8]
CC(C)N1C(=O)C2C(C(=O)NC3CCCCC3)C3C=CC2(O3)C1C(=O)NC1CCCC1 (centres undefined)	371	4.3% (inactive)	23% (inactive)	101	-58.1% (inactive)	101	-0.366 (inactive)	3.1e-05 (inactive)	0.00675 (inactive)	8.4% (inactive)	18.1% (inactive)
C=CCOc1ccccc1/C=c1\sc2nc(=O)c(C)nn2c1=O	704	-11.1% (inactive)	7.5% (inactive)	100	-31.3% (inactive)	106	-0.362 (inactive)	1.8e-05 (inactive)	0.0042 (inactive)	15.6% (inactive)	26.5% (inactive)
Cc1nnc(N(C)C(=O)Cc2ccc3c(c2)OCO3)s1	709	-6.1% (inactive)	15.2% (inactive)	107	6.8% (inactive)	112	-0.55 (inactive)	1.1e-05 (inactive)	0.00419 (inactive)	21.5% (inactive)	39.7% (inactive)
O=C(NCc1ccccn1)c1cc(-n2cnnc2)ccc1Cl	365	-3.9% (inactive)	-1.2% (inactive)	112	-3.1% (inactive)	110	-0.502 (inactive)	-3.7e-05 (inactive)	0.00641 (inactive)	2.94% (inactive)	10.6% (inactive)
CCOc1ncccc1C(=O)Nc1ccc(Cl)cc1	861	-15% (inactive)	-9.2% (inactive)	121	-36.9% (inactive)	105	-0.44 (inactive)	-3.2e-06 (inactive)	0.0068 (inactive)	10.1% (inactive)	35.6% (inactive)
COc1cccc(-c2csc3nnc(SCC(=O)c4ccc(NC(C)=O)cc4)n23)c1	452	0% (inactive)	21.2% (inactive)	106	-116% (inactive)	176	-0.47 (inactive)	0.000104 (inactive)	0.00779 (inactive)	8.19% (inactive)	17.5% (inactive)
c1ccc2c(c1)c1c3n2CCNC3CCC1 (centres undefined)	663	-11.5% (inactive)	-9.5% (inactive)	103	-119% (inactive)	102	-0.364 (inactive)	-2e-05 (inactive)	0.00436 (inactive)	15.3% (inactive)	14% (inactive)
CCOC(=O)N1CCN(C(=O)CCc2ccc(S(=O)(=O)NCCc3ccccc3)cc2)CC1	735	-1.6% (inactive)	4.3% (inactive)	102	-24.7% (inactive)	123	-0.413 (inactive)	-9.6e-06 (inactive)	0.00346 (inactive)	2.18% (inactive)	5.38% (inactive)
CN(CC(=O)O)S(=O)(=O)c1cc(Cl)ccc1Cl	416	3.5% (inactive)	-0.4% (inactive)	111	-8.7% (inactive)	101	-0.437 (inactive)	-5e-05 (inactive)	0.0044 (inactive)	-11.4% (inactive)	-16.7% (inactive)
Cc1ccc2nc(NC(=O)CN(C)S(=O)(=O)c3cccc4nsnc34)sc2c1	379	-5.3% (inactive)	-0.2% (inactive)	113	-38.2% (inactive)	101	-0.41 (inactive)	-4.4e-05 (inactive)	0.00524 (inactive)	32.6% (inactive)	25% (inactive)
Cn1c(=O)[nH]c(=O)c2c1nc(N1CCNCC1)n2CCOc1ccccc1	321	-3.8% (inactive)	2.5% (inactive)	104	-91.3% (inactive)	124	-0.513 (inactive)	4.4e-05 (inactive)	0.00611 (inactive)	-11.6% (inactive)	1.53% (inactive)
Cc1nc2sc(C(c3cccc(F)c3)N3CCOCC3)c(O)n2n1 (centres undefined)	244	-9% (inactive)	-29% (inactive)	112	-18.1% (inactive)	119	-0.502 (inactive)	-9.8e-05 (inactive)	0.00576 (inactive)	-7.54% (inactive)	99.3% (active)
Cc1cccc2cc(CN(CCCO)C(=O)Nc3ccc(Cl)cc3)c(=O)[nH]c12	402	5.6% (inactive)	-13% (inactive)	117	-307% (inactive)	156	-0.646 (inactive)	1e-05 (inactive)	0.00902 (inactive)	12.2% (inactive)	-2.7% (inactive)
Cc1ccccc1-n1c(=O)cc(NCc2ccc3c(c2)OCO3)[nH]c1=O	447	1.6% (inactive)	40.2% (active)	74.9	-155% (inactive)	95.2	-0.614 (inactive)	1.9e-05 (inactive)	0.00889 (inactive)	16.5% (inactive)	19.7% (inactive)
